Source: PubChem BioAssay (EPA / NIEHS)
“And” between values parts separate entries of the source, which are not always exact repeats. Equal entries are not always repeated. More than one record can exist for a structure, and the calls need not agree. The source made the active and inactive calls. How the source made its calls: active means hit-call score of the fitted dose curve at least 0.9, where 1 is the maximum; inactive means score below 0.9.

test: ATG_TGFb_CIS: Attagene CIS-FACTORIAL HepG2 Assay for human Transforming Growth Factor (TGF) (AID 2282967); details: HepG2 Attagene CIS TGFb reporter, mRNA transcription; actives raise or lower the signal
Procedure: ATG_CIS is a cell-based, multiplexed-readout assay that uses HepG2, a human liver cell line, with measurements taken at 24 hours after chemical dosing in a 24-well plate.ATG_TGFb_CIS is one of 52 assay component(s) measured or calculated from the ATG_CIS assay. It is designed to make measurements of mRNA induction, a form of inducible reporter, as detected with fluorescence intensity signals by Reverse transcription polymerase chain reaction (RT-PCR) and Capillary electrophoresis technology.Data from the assay component ATG_TGFb_CIS was analyzed into 1 assay endpoint. This assay endpoint, ATG_TGFb_CIS, was analyzed with bidirectional fitting relative to DMSO as the negative control and baseline of activity. Using a type of inducible reporter, measures of mRNA for gain or loss-of-signal activity can be used to understand the reporter gene at the transcription factor-level as they relate to the gene TGFB1. Furthermore, this assay endpoint can be referred to as a primary readout, because this assay has produced multiple assay endpoints where this one serves a reporter gene function. To generalize the intended target to other relatable targets, this assay endpoint is annotated to the growth factor intended target family, where the subfamily is transforming growth factor beta.
Human liver HepG2 cells are transiently transfected with multiple reporter transcription units (MRTUs) in 6-well plates using FuGene 6 reagent (Roche; 3 ml FuGene/1 mg DNA). The MRTU constructs are regulated by a cis-regulating element (promoter). […] A major difference between the CIS and TRANS system is that in CIS activities of endogenous TFs are measured, whereas the TRANS assay evaluates changes in activities of exogenous, chimeric NR-Gal4 proteins. […] At the end of 24 hour incubation, total RNA was isolated using TriZol reagent (Invitrogen). The isolated RNA is then reverse-transcribed using oligo(dT) primer and Mo-MLV reverse transcriptase (Invitrogen) with DNAse I (Ambion) treatment for 30 min. The one-tenth of the produced cDNA was amplified by PCR using Taq DNA polymerase (Invitrogen) and two reporter sequence-specific primers. The PCR products were fluorescently labeled by primer extension with 6-arboxyfluorescein (6-FAM) 5'-labeled reporter sequence-specific primer (2 min at 95 C, 20 s at 68 C and 10 min at 72 C) and these products were digested with 5U of HpaI (New England Biolabs) for 2h at 37 C. The fragments were purified using Qiaquick PCR columns (Qiagen), analyzed on an ABI 3130xL genetic analyzer (Applied Biosystems) with peak positions identified by using a set of X-rhodamine (ROX)-labeled MapMarker1000 molecular weight standards (BioVentures). The raw capillary electrophoresis data was processed using Attagraph software (Attagene).

outcome, inactive:
COc1cc([N+](=O)[O-])ccc1N
O=C1NS(=O)(=O)c2ccccc21
COC1=CC(=O)C[C@@H](C)[C@]12Oc1c(Cl)c(OC)cc(OC)c1C2=O
CCCCCCC(C)(C)C(=O)O
COC(=O)C(F)(F)C(F)(F)C(F)(F)C(F)(F)C(F)(F)F
NC(=NCCCCCCN=C(N)/N=C(\N)Nc1ccc(Cl)cc1)/N=C(\N)Nc1ccc(Cl)cc1
CC(C)(C)c1ccc(O)c(O)c1
C=CC(=O)OCCC(F)(F)C(F)(F)C(F)(F)C(F)(F)C(F)(F)C(F)(F)F
CCCCCCCC(OC)OC
CCCCc1ccc2ccccc2c1S(=O)(=O)O
CCCCCCCCCCCCOC(=O)c1cc(O)c(O)c(O)c1
OCCN1CN(CCO)CN(CCO)C1
O=C(O)C(F)(F)OC(F)(F)C(F)(F)OC(F)(F)C(F)(F)OC(F)(F)C(F)(F)C(F)(F)C(F)(F)F
Cc1cc(=O)oc2cc(O)ccc12
O=C(O)C(=O)O
Oc1cc2ccccc2cc1O
CCCCC(CC)C(=O)OCCOCCOCCOCCOC(=O)C(CC)CCCC (stereo not given)
CC1=NN(c2ccccc2)C(=O)C1
FC(F)=C(F)C(F)(F)C(F)(F)C(F)(F)C(F)F
CN(Cc1cnc2nc(N)nc(N)c2n1)c1ccc(C(=O)N[C@@H](CCC(=O)O)C(=O)O)cc1
COC(=O)CC(C(C)=O)C(=O)OC (stereo not given)
O=P(O)(O)CCC(F)(F)C(F)(F)C(F)(F)C(F)(F)C(F)(F)C(F)(F)C(F)(F)C(F)(F)F
C=Cc1ccc(O)c(OC)c1
CCCCC(CC)C(=O)O (stereo not given)
CCc1ccccc1O
COc1cc(OC)nc(NC(=O)NS(=O)(=O)Nc2ccccc2C(=O)N(C)C)n1
CCCCc1oc2ccccc2c1C(=O)c1cc(I)c(OCCN(CC)CC)c(I)c1
CCOCCOCC
CC(=O)CC(C)C
O=C1OC2(c3ccccc31)c1cc(I)c(O)c(I)c1Oc1c2cc(I)c(O)c1I
OCC(F)(F)C(F)(F)C(F)(F)C(F)(F)C(F)(F)C(F)(F)C(F)(F)C(F)(F)C(F)(F)C(F)(F)C(F)(F)F
Cc1cncc(C)c1
O=C(c1cc(O)c(O)c(O)c1)c1ccc(O)c(O)c1O
CCc1cccc(CC)c1N(COC)C(=O)CS(=O)(=O)O
CC(O)COc1ccccc1 (stereo not given)
CCC(C)c1ccccc1O (stereo not given)

AC50, active:
O=C(Nc1cccc([N+](=O)[O-])c1)c1cc2ccccc2cc1O 48.1 µM
NC(=NCCCCCCN=C(N)/N=C(\N)Nc1ccc(Cl)cc1)/N=C(\N)Nc1ccc(Cl)cc1 0.0763 µM
CC(C)(C)c1ccc(O)c(O)c1 100 µM and 46.6 µM and 42.3 µM
O=C1OC2(c3ccccc31)c1cc(I)c(O)c(I)c1Oc1c2cc(I)c(O)c1I 93.8 µM
